Measured values reported in PubChem BioAssay (NCATS).
Records with an inconclusive call do not appear. A call without a number means that no potency is given here. Unmarked numbers belong to inactive results. Activity calls are given as the source filed them. Unless noted, the call rests on the fitted dose curve; in most records, active means well fitted inhibition curve with a large enough effect in the repeat runs; inconclusive means weak or mixed curves; inactive means flat fitted curve, though single readings scatter.

system: not listed separately; experiment: A High-Content qHTS Against Drug Library for the Identification of Small Molecules that Inhibit DYT1 Early Onset Primary Dystonia-Associated Cell Pathology (AID 1645839; calls by dose curve); settings: HEK293 Flp-In EGFP-delE TorsinA, punctate imaging, 48 h; series mostly up to 46.1 µM
In short: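 Cells were seeded and left for 24 h, then dosed with compound alongside tetracycline induction of mutant EGFP-TorsinA. They were incubated for 48 h, fixed in 4% paraformaldehyde, permeabilized and imaged for mislocalization (%pathology) and cell count.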

| Structure (SMILES) | Potency | % pathology change, negative = correction |
| --- | --- | --- |
| NC(=O)c1ncn([C@@H]2O[C@H](CO)[C@@H](O)[C@H]2O)c1N | inactive | – |
| CC/C=C(\C(=O)N[C@@H]1C(=O)N2C(C(=O)OCOC(=O)C(C)(C)C)=C(COC(N)=O)CS[C@H]12)c1csc(N)n1 | inactive | – |
| CC12CCC(CC1)C(C)(C)O2 | inactive | – |
| CS(=O)(=O)c1ccc([C@@H](O)[C@@H](CF)NC(=O)C(Cl)Cl)cc1 | inactive | – |
| CCCCN(CCCC)CCCOC(=O)c1ccc(N)cc1 | inactive | – |
| Cc1ncc(COP(=O)(O)O)c(C=O)c1O | inactive | – |
| CC1(C)OC(=O)NC1=O | inactive | – |
| CCOC(=O)[C@H](CCc1ccccc1)N[C@@H](C)C(=O)N1C(=O)N(C)C[C@H]1C(=O)O | inactive | – |
| C[C@@H]1CCN(C(=O)[C@H](CCCN=C(N)N)NS(=O)(=O)c2cccc3c2NC[C@H](C)C3)[C@@H](C(=O)O)C1 | inactive | – |
| O=C1O[C@H]([C@@H](O)CO)C(O)=C1O | inactive | – |
| CCCCC/C(C=O)=C\c1ccccc1 | inactive | – |
| CN1CCC[C@@H]1Cc1c[nH]c2ccc(CCS(=O)(=O)c3ccccc3)cc12 | inactive | – |
| CCCOC(=O)c1ccccc1 | inactive | – |
| CN(C)CCCO[C@@H]1[C@H]2OC(C)(C)O[C@H]2O[C@@H]1C(O)CO (stereo partly drawn) | inactive | – |
| Cn1c(=O)c2c(ncn2CC2OCCO2)n(C)c1=O | inactive | – |
| CCOc1ccc2ccccc2c1C(=O)N[C@@H]1C(=O)N2[C@@H]1SC(C)(C)[C@@H]2C(=O)O | inactive | – |
| O=C1OC(OC(=O)c2cccnc2Nc2cccc(C(F)(F)F)c2)c2ccccc21 (stereo not drawn) | inactive | – |

| Structure (SMILES) | Potency | % pathology change, negative = correction |
| --- | --- | --- |
| Cc1cccc(C)c1NC(=O)CN(CC(=O)O)CC(=O)O | inactive | – |
| CC1=C(C/C=C(\C)CCC[C@H](C)CCC[C@H](C)CCCC(C)C)C(=O)c2ccccc2C1=O | inactive | – |
| Cc1cc2c(cc1S(N)(=O)=O)S(=O)(=O)CCC2 | inactive | – |
| COc1ccccc1O | inactive | – |
| CC[C@@]1(c2ccccc2)NC(=O)N(C)C1=O | inactive | – |
| CCCCc1ncc(/C=C(\Cc2cccs2)C(=O)O)n1Cc1ccc(C(=O)O)cc1 | inactive | – |
| O=C(O)CC(O)C(=O)O (stereo not drawn) | inactive | – |
| Oc1cn2c(n1)Nc1ccc(Cl)c(Cl)c1C2 | inactive | – |
| CC(=O)Oc1ccc(C2(c3ccc(OC(C)=O)cc3)C(=O)Nc3ccccc32)cc1 | inactive | – |
| CCN(CC)CCSC(=O)C(c1ccccc1)c1ccccc1 | inactive | – |
| [Cl][In]([Cl])[Cl] | inactive | – |
| O=S(=O)(O)NC1CCCCC1 | inactive | – |
| C#CCN(C)Cc1ccccc1 | inactive | – |
| Oc1ccc(C(O)CNCCCCCCNCC(O)c2ccc(O)c(O)c2)cc1O (stereo not drawn) | inactive | – |
| N[C@@H](CSSC[C@H](N)C(=O)O)C(=O)O | – | 10.2% [at 0.369 µM] |
| COc1cc(C(=O)N2CCOCC2)cc(OC)c1OC | inactive | – |
| COc1ccc2cc1Oc1cc3c(cc1OC)CC[N+](C)(C)[C@H]3Cc1ccc(cc1)Oc1c(OC)c(OC)cc3c1[C@@H](C2)[N+](C)(C)CC3 | inactive | – |

target: Cytochrome P450 2D6 (Homo sapiens) (UniProt P10635); experiment: Cytochrome P450 family 2 subfamily D member 6 (CYP2D6) small molecule antagonists: luciferase biochemical (cell-free) qHTS assay (AID 1645840); settings: P450-Glo CYP2D6 enzyme, luciferin luminescence, 1 h; series mostly up to 57.4 µM; further: nearly all actives have a fitted effect of over 55% in size; further: potency means the concentration at half of the fitted maximal effect
Sequence (P10635 whole entry, looked up): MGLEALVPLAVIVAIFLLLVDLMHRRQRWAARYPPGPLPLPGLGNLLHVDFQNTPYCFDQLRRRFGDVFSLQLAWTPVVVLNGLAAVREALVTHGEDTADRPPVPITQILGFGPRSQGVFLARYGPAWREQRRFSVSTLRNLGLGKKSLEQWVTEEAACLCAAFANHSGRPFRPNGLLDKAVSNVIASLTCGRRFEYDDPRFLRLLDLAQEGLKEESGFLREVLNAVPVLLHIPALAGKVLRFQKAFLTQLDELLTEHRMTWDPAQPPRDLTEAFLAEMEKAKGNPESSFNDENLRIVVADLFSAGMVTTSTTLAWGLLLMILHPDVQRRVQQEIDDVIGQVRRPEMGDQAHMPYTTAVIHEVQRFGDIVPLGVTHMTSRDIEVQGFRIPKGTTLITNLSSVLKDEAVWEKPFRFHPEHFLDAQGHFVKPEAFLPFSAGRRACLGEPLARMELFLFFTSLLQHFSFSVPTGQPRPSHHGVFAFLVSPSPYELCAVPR
In short: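 P450-Glo CYP2D6 system: proluciferin substrate converted by enzyme to luciferin, read by luminescence proportional to activity. Enzyme-substrate mix with compound 10 min at room temperature, then NADPH regeneration 1 h before detection reagent.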

| Structure (SMILES) | Potency | activity change, negative = inhibition |
| --- | --- | --- |
| NC(=O)c1ncn([C@@H]2O[C@H](CO)[C@@H](O)[C@H]2O)c1N | inactive | – |
| CC/C=C(\C(=O)N[C@@H]1C(=O)N2C(C(=O)OCOC(=O)C(C)(C)C)=C(COC(N)=O)CS[C@H]12)c1csc(N)n1 | inactive | – |
| CC12CCC(CC1)C(C)(C)O2 | inactive | – |
| CS(=O)(=O)c1ccc([C@@H](O)[C@@H](CF)NC(=O)C(Cl)Cl)cc1 | inactive | – |
| CCCCN(CCCC)CCCOC(=O)c1ccc(N)cc1 | 0.0309 µM (active) | – |
| Cc1ncc(COP(=O)(O)O)c(C=O)c1O | inactive | – |
| CC1(C)OC(=O)NC1=O | inactive | – |
| CCOC(=O)[C@H](CCc1ccccc1)N[C@@H](C)C(=O)N1C(=O)N(C)C[C@H]1C(=O)O | inactive | – |
| C[C@@H]1CCN(C(=O)[C@H](CCCN=C(N)N)NS(=O)(=O)c2cccc3c2NC[C@H](C)C3)[C@@H](C(=O)O)C1 | inactive | – |
| O=C1O[C@H]([C@@H](O)CO)C(O)=C1O | inactive | – |
| CCCCC/C(C=O)=C\c1ccccc1 | inactive | – |
| CN1CCC[C@@H]1Cc1c[nH]c2ccc(CCS(=O)(=O)c3ccccc3)cc12 | 13.8 µM (active) | – |
| CCCOC(=O)c1ccccc1 | inactive | – |
| CN(C)CCCO[C@@H]1[C@H]2OC(C)(C)O[C@H]2O[C@@H]1C(O)CO (stereo partly drawn) | inactive | – |
| Cn1c(=O)c2c(ncn2CC2OCCO2)n(C)c1=O | inactive | – |
| CCOc1ccc2ccccc2c1C(=O)N[C@@H]1C(=O)N2[C@@H]1SC(C)(C)[C@@H]2C(=O)O | inactive | – |
| O=C1OC(OC(=O)c2cccnc2Nc2cccc(C(F)(F)F)c2)c2ccccc21 (stereo not drawn) | inactive | – |

| Structure (SMILES) | Potency | activity change, negative = inhibition |
| --- | --- | --- |
| Cc1cccc(C)c1NC(=O)CN(CC(=O)O)CC(=O)O | inactive | – |
| CC1=C(C/C=C(\C)CCC[C@H](C)CCC[C@H](C)CCCC(C)C)C(=O)c2ccccc2C1=O | inactive | – |
| Cc1cc2c(cc1S(N)(=O)=O)S(=O)(=O)CCC2 | inactive | – |
| COc1ccccc1O | inactive | – |
| CC[C@@]1(c2ccccc2)NC(=O)N(C)C1=O | inactive | – |
| CCCCc1ncc(/C=C(\Cc2cccs2)C(=O)O)n1Cc1ccc(C(=O)O)cc1 | inactive | – |
| O=C(O)CC(O)C(=O)O (stereo not drawn) | inactive | – |
| Oc1cn2c(n1)Nc1ccc(Cl)c(Cl)c1C2 | inactive | – |
| CC(=O)Oc1ccc(C2(c3ccc(OC(C)=O)cc3)C(=O)Nc3ccccc32)cc1 | inactive | – |
| CCN(CC)CCSC(=O)C(c1ccccc1)c1ccccc1 | 5.49 µM (active) | – |
| [Cl][In]([Cl])[Cl] | inactive | – |
| O=S(=O)(O)NC1CCCCC1 | inactive | – |
| C#CCN(C)Cc1ccccc1 | inactive | – |
| Oc1ccc(C(O)CNCCCCCCNCC(O)c2ccc(O)c(O)c2)cc1O (stereo not drawn) | inactive | – |
| N[C@@H](CSSC[C@H](N)C(=O)O)C(=O)O | – | -1.65% [at 0.91 µM] |
| COc1cc(C(=O)N2CCOCC2)cc(OC)c1OC | inactive | – |
| COc1ccc2cc1Oc1cc3c(cc1OC)CC[N+](C)(C)[C@H]3Cc1ccc(cc1)Oc1c(OC)c(OC)cc3c1[C@@H](C2)[N+](C)(C)CC3 | inactive | – |
